Compounds with a hit are over-represented: about 10% of the library has one in this group of screens.
BAZ2B block – blocks human BAZ2B | hit rate 4.4% among 360,000 | AID 504333 | Q9UIF8 | AlphaScreen BAZ2B-H3K14Ac peptide displacement | Potency, µM (doses to about 114 µM), actives largely listed as inhibitors; note: nearly all actives have a fitted effect of over 60% in size
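AlphaScreen luminescence quantifies BAZ2B engagement of H3K14Ac peptide; the protein and biotinylated peptide are both at 50 nM final, buffer PBS pH 7.4 with 0.01% Tween-20, all steps at room temperature.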
HP1b chromo inh – HP1-beta chromodomain-methylated histone interaction inhibition; Potency, µM (top dose mostly 114 µM), most hits filed as inhibitors; hit rate 0.56% among 390,000; AlphaScreen HP1-beta / biotin-H3K9me3 peptide binding; AID 540317; P83916; note: nearly all actives have a fitted effect of over 70% in size
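AlphaScreen: HP1-beta (50 nM) preformed 30 min with biotin-H3(1-18)K9me3 peptide (50 nM) in PBS pH 7.4, 0.01% Tween-20. Compound added for 30 min at RT, then streptavidin donor/nickel chelate acceptor beads (10 ug/mL) for 30 min.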
CtBP-E1A blk – inhibitors of CtBP/E1A interaction; AlphaScreen GST-E1A/His-CtBP binding, 1536-well; active compounds read low; activity change, % (concentration not given with the values); hit rate 0.49% among 340,000; AID 651724; in the data active = activity change below about -65%; inconclusive = mostly about -30% to -63%
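In 5 uL wells, 23 nL compound meets equimolar GST-E1A and His-CtBP (5X stock 125 nM each) for 2 h, 37 °C. Beads (5X, 50 ug/mL) then 1 h, 37 °C, dark.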
G9a block – inhibitors of human histone lysine methyltransferase G9a. Q96KQ7. G9a H3K9 monomethylation, AlphaScreen, 2 h. Potency, µM (highest dose often 102 µM), hits mostly inhibitors. hit rate 8.8% among 350,000. AID 504332; note: nearly all actives have a fitted effect of over 75% in size
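Enzyme 20 nM + cpd, 15 min RT; add b-H3K9 pep 500 nM / SAM 20 uM; 2 h RT; anti-H3K9me1 Ab 0.5 ug/mL + SA donor / anti-rabbit acceptor beads 20 ug/mL each, 10 min; AlphaScreen read.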
Six1-Eya2 inh – blocks human Six1 binding to Eya2; activity change, % (no concentration beside the values); hit rate 0.56% among 360,000; AlphaScreen GST-Six1/His-Eya2 binding, biochemical; active compounds read low; AID 651725; in the data active = activity change below about -65%; inconclusive = mostly about -30% to -63%
Target sequence (O00167 whole entry, looked up): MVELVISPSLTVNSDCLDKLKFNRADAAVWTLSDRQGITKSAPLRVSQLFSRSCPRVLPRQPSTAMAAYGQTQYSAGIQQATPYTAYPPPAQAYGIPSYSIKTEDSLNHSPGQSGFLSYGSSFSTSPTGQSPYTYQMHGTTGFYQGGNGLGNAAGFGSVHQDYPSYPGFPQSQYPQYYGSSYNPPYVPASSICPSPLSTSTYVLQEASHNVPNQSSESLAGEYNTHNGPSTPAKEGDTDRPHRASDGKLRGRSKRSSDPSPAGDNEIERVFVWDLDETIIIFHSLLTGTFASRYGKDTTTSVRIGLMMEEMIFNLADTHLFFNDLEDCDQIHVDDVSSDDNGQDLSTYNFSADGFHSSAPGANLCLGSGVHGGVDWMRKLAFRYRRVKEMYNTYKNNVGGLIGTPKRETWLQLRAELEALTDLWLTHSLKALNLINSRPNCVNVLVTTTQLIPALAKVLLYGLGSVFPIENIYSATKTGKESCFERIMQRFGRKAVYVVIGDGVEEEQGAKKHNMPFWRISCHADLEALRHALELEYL
Target sequence (Q15475 whole entry, looked up): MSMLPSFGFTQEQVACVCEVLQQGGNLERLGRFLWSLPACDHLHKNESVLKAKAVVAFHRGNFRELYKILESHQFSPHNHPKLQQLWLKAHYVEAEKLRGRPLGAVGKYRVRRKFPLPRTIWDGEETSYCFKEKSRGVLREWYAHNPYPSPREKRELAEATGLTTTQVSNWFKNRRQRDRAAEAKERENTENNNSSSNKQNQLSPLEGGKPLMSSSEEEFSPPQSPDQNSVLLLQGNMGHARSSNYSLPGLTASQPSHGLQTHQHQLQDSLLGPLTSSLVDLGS
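GST-Six1 + His-Eya2 (5X stock: 250/500 nM); Tris pH 8.0, 300 mM NaCl, 0.05% BSA, 0.02% Tween 20; GSH donor/Ni acceptor beads; 1 h 37 °C dark; AlphaScreen readout.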
JMJD2A Tudor – blocks the human JMJD2A Tudor domain; hit rate 4.4% among 390,000; AlphaScreen JMJD2A-Tudor / H3K4me3 peptide binding; Potency, µM (top dose mostly 114 µM), most hits filed as inhibitors; note: nearly all actives have a fitted effect of over 50% in size
A number is an active result; . = inactive; ? = inconclusive; / = not tested or not shown; [ ] = remark or other dose. Unless noted, calls come from the whole dose curve; as a rule, active = well fitted inhibition curve with a large enough effect; inconclusive = small, poorly fitted or top-dose-only effect; inactive = no such curve, though single readings can be large or run the other way.

SMILES	BAZ2B block	HP1b chromo inh	CtBP-E1A blk	G9a block	Six1-Eya2 inh	JMJD2A Tudor
O=C(Cc1ccc(NC(=O)N2CCSc3ncccc32)cc1)NCc1cccc(Cl)c1	.	.	/	?	/	.
Cc1cc(C)cc(OCC(=O)N(Cc2ccco2)Cc2ccccc2Cl)c1	.	.	/	.	/	.
O=C(CSc1nccc(=O)[nH]1)N1CCN(c2ccccc2)CC1	79.4µM	.	.	/	.	?
CCOc1cc(C(=O)NC(=S)Nn2cnnc2)cc(OCC)c1OCC	.	.	.	25µM	.	?
O=c1oc2ccccc2c(Nc2ccccc2O)c1[N+](=O)[O-]	.	.	.	.	.	.
COc1ccc(S(=O)(=O)Nc2ccccc2C(F)(F)F)cc1	.	.	.	.[12.7 µM]	.	.
Cc1nnc(N/N=C\c2ccc(-c3cccc(C(=O)O)c3)o2)n1N	79µM	.	.	40µM	?	25µM
COc1ccc(C2=NO[C@@H]3C(=O)N(c4ccc(C)cc4C)C(=O)[C@H]23)cc1OC	.	.	.	13µM	.	?
COC(=O)c1ccc(OCCN2CCCCCC2)cc1	?	.	.	35µM	.	.
CCOC(=O)c1sc(=S)sc1SCc1cccc(C(F)(F)F)c1	.	.	.	31.6µM	.	.
COc1cc(OC)cc(C(=O)NC(=S)NNC(=O)[C@H]2C[C@@H]2c2ccccc2)c1	.	.	?	20µM	.	?
O=C(Nc1cccc(NC(=O)c2cc([N+](=O)[O-])ccc2Cl)n1)c1cc([N+](=O)[O-])ccc1Cl	/	.	/	/	.	?
CCOc1ccc(CCNC(=O)c2cc3c(=O)n(CC)c4ccccc4c3s2)cc1OCC	.	.	/	.	/	.
COc1cc(OC)cc(-c2nnc3n2N=C(c2cc(OC)ccc2OC)CS3)c1	/	/	/	/	/	.
CC(=O)c1ccc(OCCCN2CCCCC2)cc1	50µM	?	.	3.5µM	.	2.2µM
CC1=NN(C(N)=S)C(=O)C1N=Nc1cccc(Cl)c1C (stereo not given)	44.7µM	?	/	/	.	50.1µM
COc1ccc(N2CCN(c3oc(COc4ccccc4Cl)nc3C#N)CC2)cc1	7.9µM	?	?	10µM	?	?
CN(C)c1ccc(N2C(=O)CC(c3ccccc3)CC2=O)cc1	.	.	.	.	.	.
Cc1cccc(C)c1N=Nc1c(C)cc(O)cc1C	18µM	?	?	35µM	?	20µM
COc1ccc(NC(=O)CN(C)C(=O)CCCNC(=O)c2ccc(Cl)cc2)cc1	.	.	.	.[0.501 µM]	.	.
NC(=O)C1CCN(C(=O)c2cccc(S(=O)(=O)N3CCc4ccccc4C3)c2)CC1	.	.	.	.	.	.
O=C(O)C(CC1CCCCC1)N1CCS(=O)(=O)CC1 (stereo not given)	.	.	.	.	.	.
CCN(CC)CCN(C(=O)c1ccc2ccccc2c1)c1nc2ccc(F)cc2s1	.	.	.	45µM	.	?
Cc1cc(C)cc(C(=O)NN2CCOCC2)c1	.	.	.	.	.	.
COc1ccc(OC)c(CCNc2nccn(-c3ccc(C)c(C)c3)c2=O)c1	25µM	?	/	16µM	/	56µM
SMILES	BAZ2B block	HP1b chromo inh	CtBP-E1A blk	G9a block	Six1-Eya2 inh	JMJD2A Tudor
NC(=O)c1ccc(NC(=O)COc2coc(CN3CCc4ccccc4C3)cc2=O)cc1	?	.	.	50µM	.	.
Cc1cc(Cl)ccc1NC(=S)NC(C)(C)C	.	.	.	.	.	.
Cc1ccc(S(=O)(=O)Nc2ccc(O)c3cccnc23)cc1	.	.	.	?	.	?
COc1ccc(CNC(=O)C(c2ccncc2)N(C(=O)Cc2cccs2)c2ccccc2C)cc1 (stereo not given)	.	.	.	.	.	.
Cc1cc(C)c2c(=O)n(CC(=O)Nc3cccc(Cl)c3C)sc2n1	?	7.94µM	.	0.282µM	.	2µM
CC(=O)c1sc2nc(-c3ccco3)ccc2c1N	50.1µM	?	.	/	.	79.4µM

Screening data: PubChem, National Center for Advancing Translational Sciences (NCATS)
